The structures appear in SMILES notation.

This assay relates to HCI01 (cells of a triple-negative basal-like breast cancer xenograft). The experiment in a line: cell viability of combination (% of vehicle); higher = less cytotoxic. The following applies: 1 µM; 72 h; partner dose: 10 nM. As to the method:
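PDX cells were treated for 72 h with each drug at 1 µM plus afatinib (10 nM; 1 µM for WHIM30). Luciferase viability is expressed as percent of vehicle.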
For the compound `CC(C)(C)Cn1c(N)nc2ccc(-c3[nH]c(C(C)(C)C)nc3-c3ccc(F)cc3)nc21.CS(=O)(=O)O.CS(=O)(=O)O` + CN(C)C/C=C/C(=O)Nc1cc2c(Nc3ccc(F)c(Cl)c3)ncnc2cc1O[C@H]1CCOC1 [Afatinib], the “cell viability of combination” value amounted to 35.9.
With `CCCCc1oc2ccc(NS(C)(=O)=O)cc2c1C(=O)c1ccc(OCCCN(CCCC)CCCC)cc1` [Dronedarone] + CN(C)C/C=C/C(=O)Nc1cc2c(Nc3ccc(F)c(Cl)c3)ncnc2cc1O[C@H]1CCOC1 [Afatinib] the figure was 48.1; with `C=C1C(=CC=C2CCCC3(C)C2CCC3C(C)C=CC(C)C(C)C)CC(O)CC1O` (stereo unspecified) [Doxercalciferol] + CN(C)C/C=C/C(=O)Nc1cc2c(Nc3ccc(F)c(Cl)c3)ncnc2cc1O[C@H]1CCOC1 [Afatinib], 44.8.
For `Cc1nc(NC(=O)N2CCCC2C(N)=O)sc1-c1ccnc(C(C)(C)C(F)(F)F)c1` (stereo unspecified) + CN(C)C/C=C/C(=O)Nc1cc2c(Nc3ccc(F)c(Cl)c3)ncnc2cc1O[C@H]1CCOC1 [Afatinib], the “cell viability of combination” value is 46.9.
Consider `CNCCCC12CCC(c3ccccc31)c1ccccc12.Cl` [Maprotiline HCl] + CN(C)C/C=C/C(=O)Nc1cc2c(Nc3ccc(F)c(Cl)c3)ncnc2cc1O[C@H]1CCOC1 [Afatinib], for which the “cell viability of combination” value came to 55.1.
Turning to `COc1ccc(CN2CCN(C(c3ccc(F)cc3)c3ccc(F)cc3)CC2)c(OC)c1OC.Cl.Cl` [Lomerizine HCl] + CN(C)C/C=C/C(=O)Nc1cc2c(Nc3ccc(F)c(Cl)c3)ncnc2cc1O[C@H]1CCOC1 [Afatinib], the “cell viability of combination” value was found to be 57.7.

The values are drawn from the supplement of paper PMC6992640.
